Source: PubChem
Vif-A3F inh: qHTS for Inhibitors of Vif-A3F Interactions: qHTS | HeLa A3F-eYFP + Vif (tagged APOBEC3F with the HIV-1 protein that degrades it), YFP fluorescence increase | Potency, µM (highest dose often 46.1 µM), for the others: at the highest dose activity, negative = active | 390,000 tested, 0.2% active | AID 602313, 2012; also: potency is read from the fitted curve at half-maximal effect; % of control where 0% means no effect; nearly all actives have a fitted effect of over 65% in size
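HeLa cells stably expressing A3F-eYFP plus Vif, plated and incubated overnight at 37 deg C, then exposed to compounds overnight at 37 deg C. Blocked degradation read as raised yellow fluorescence (Ex 488/Em 500-530).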
MBNL1-CUG inh: qHTS Assay for Inhibitors of MBNL1-poly(CUG) RNA binding; TR-FRET MBNL1-His/biotin-(CUG)12 binding, 665/545 ratio; Potency, µM (highest dose often 57.5 µM), for inactives: at the highest dose activity change, negative = inhibition, most hits filed as inhibitors; 280,000 tested, 0.036% active; AID 2675, 2010; active = well fitted inhibition curve with a large enough effect in the signal ratio, with a control signal flat, not every such curve was filed as active; inconclusive = small, poorly fitted or top-dose-only effect, or effect the other way, or a change in a side signal; inactive = no such curve, though single readings can be large or run the other way; the % refers to the signal ratio; also: potency is read from the fitted curve at half-maximal effect; % is scaled to controls: 0 for no effect and ±100 for the full control effect
Target sequence (Q9NR56 whole entry, looked up): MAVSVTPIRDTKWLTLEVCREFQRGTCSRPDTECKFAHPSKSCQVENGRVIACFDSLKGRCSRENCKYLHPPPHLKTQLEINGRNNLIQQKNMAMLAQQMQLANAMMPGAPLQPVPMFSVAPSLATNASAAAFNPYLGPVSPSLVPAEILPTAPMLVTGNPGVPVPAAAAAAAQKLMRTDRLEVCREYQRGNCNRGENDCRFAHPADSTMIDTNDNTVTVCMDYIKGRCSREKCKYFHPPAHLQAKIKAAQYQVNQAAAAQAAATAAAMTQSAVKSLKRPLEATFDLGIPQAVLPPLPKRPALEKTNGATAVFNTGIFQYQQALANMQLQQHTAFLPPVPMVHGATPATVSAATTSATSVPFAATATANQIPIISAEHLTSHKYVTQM
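His-tagged MBNL1 binding to biotinylated (CUG)12 RNA was measured by TR-FRET using terbium anti-His antibody (0.055 ng/ul final) and streptavidin-XL665 (5 nM final). Compounds were titrated 92 nM to 58 uM; 60 min at room temperature.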
uPA surface inh: qHTS for Inhibitors of Cell Surface uPA Generation. cell surface uPA generation assay, qHTS. Potency, µM (titrated, usually from 38.3 µM), for the others: at the top dose activity change, negative = inhibition, usual class: inhibitors. 330,000 tested, 0.31% active. AID 540303, 2011; active = well fitted inhibition curve with a large enough effect; inconclusive = small, poorly fitted or top-dose-only effect; inactive = no such curve, though single readings can be large or run the other way; tested in mouse RAW 264.7 cells; also: potency is read from the fitted curve at half-maximal effect; % is scaled to controls: 0 for no effect and ±100 for the full control effect; nearly all actives have a fitted effect of over 55% in size
TCR act: Activators of T cell receptors: qHTS campaign; primary human leukocytes, anti-CD3, IL-2 HTRF, 48 h; AID 504894, 2011; Potency, µM (titrated, usually from 9.22 µM), inactives show top-dose activation of IL-2 secretion, actives largely listed as activators; 330,000 tested, under 10 active; also: % of control where 0% means no effect
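IL-2 produced over 48 hr by a-CD3 bead-stimulated primary human leukocytes exposed to compounds was detected with a homogeneous time-resolved FRET immunoassay, 665nm acceptor signal after 320nm excitation.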
Vif-A3G inh: qHTS for Inhibitors of Vif-A3G Interactions: qHTS; DNA dC->dU-editing enzyme APOBEC-3G (Homo sapiens), Q9HC16; HeLa A3G-eYFP + Vif (tagged APOBEC3G with the HIV-1 protein that degrades it), YFP fluorescence, overnight; Potency, µM (top dose mostly 46.1 µM), for inactives: top-dose activity, negative = active, actives largely listed as inhibitors; 410,000 tested, 0.076% active; AID 602310, 2012; also: potency is read from the fitted curve at half-maximal effect; % is scaled to controls: 0 for no effect and ±100 for the full control effect; nearly all actives have a fitted effect of over 60% in size
Target sequence (Q9HC16 whole entry, looked up): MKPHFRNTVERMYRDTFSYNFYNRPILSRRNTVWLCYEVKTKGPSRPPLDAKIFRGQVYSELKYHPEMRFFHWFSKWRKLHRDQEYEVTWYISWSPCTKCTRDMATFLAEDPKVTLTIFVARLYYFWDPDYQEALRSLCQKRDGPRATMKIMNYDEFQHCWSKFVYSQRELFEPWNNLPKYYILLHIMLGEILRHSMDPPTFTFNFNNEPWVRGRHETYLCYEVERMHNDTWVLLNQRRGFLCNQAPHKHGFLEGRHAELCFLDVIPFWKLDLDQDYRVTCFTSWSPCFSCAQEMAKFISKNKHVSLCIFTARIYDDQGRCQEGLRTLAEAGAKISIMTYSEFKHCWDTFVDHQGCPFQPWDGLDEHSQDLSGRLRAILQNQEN
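HeLa cells stably expressing Vif and C-terminally eYFP-tagged A3G, seeded overnight at 37 deg C, then exposed to compound by pintool overnight at 37 deg C. Rise in yellow fluorescence (Ex 488/Em 500-530, Acumen) marks blocked Vif-driven A3G degradation.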
BCR signal inh: qHTS Assay to Find Inhibitors of Chronic Active B-Cell Receptor Signaling | ABC-DLBCL IkBa-CBG/CBR reporter, luminescence ratio, 4 h | AID 493014, 2011 | 340,000 tested, 0.05% active | Potency, µM (series often up to 46.1 µM), without a hit: top-dose activity change, negative = inhibition, most hits filed as inhibitors; active = well fitted inhibition curve with a large enough effect in the signal ratio, with a control signal flat, not every such curve was filed as active; inconclusive = small, poorly fitted or top-dose-only effect, or effect the other way, or a change in a side signal; the % refers to the signal ratio;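 also: potency is read from the fitted curve at half-maximal effect; plate controls were basal doxycycline-induced cells for no effect and cells given 10 µM MG132 for full effect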
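Concentration-response series (up to 46 uM) were applied to TMD8 dual-reporter cells for 4 h at 37C with doxycycline. Green/red ratio, after filter-overlap correction, defined %Activity; red signal alone was normalised to basal cells and zero luminescence.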
* = called active by the depositor; ? = inconclusive; . = no result shown; [ ] = dose if it differs, or a comment. Most compounds without a hit are left out; they make up all but 0.54% or so of the library. Unless noted, calls follow the shape of the dose curve; as a rule, active = well fitted curve in the direction sought with a large enough effect; inconclusive = small, poorly fitted or top-dose-only effect, or another doubt; inactive = no such curve, though single readings can be large; an effect the other way counts as inactive or inconclusive.

SMILES	Vif-A3F inh	MBNL1-CUG inh	uPA surface inh	TCR act	Vif-A3G inh	BCR signal inh
CN(CC(=O)O)c1ccc(/C=C2\C=Cc3ccccc32)cc1	.	.	.	.	-2%	.
CC(=O)Oc1ccc(-n2c(=O)c3ccccc3c3ccccc3c2=O)cc1	0%	-3%	-1%	-9%	0%	2%
NC(=O)CC(NC(=O)Cc1ccc(Br)cc1)c1ccc(NCc2ccc(F)cc2)c([N+](=O)[O-])c1 (stereo not given)	11µM*	-18%	?	1%	?	0%
COc1cc(OC)c2c(-c3cccc(-c4sccc4C(C)=O)c3)cc(=O)oc2c1	4%	.	2.8µM*	4%[46.1 µM]	?	?
CC(O)(c1ccccc1)[N+]1(CC(=O)c2ccccc2)C=CC=C1 (stereo not given)	.	.	.	.	0%	.
CC(C)(C)OC(=O)CC[C@@H](C(=O)NCCCCCCCCCCC(=O)N1CCN(C(=O)OC(C)(C)C)CC1)n1cc(CCCCCNC(=O)OC(C)(C)C)nn1	-5%	.	4%	-3%	2%	4%
Cc1ccc(Nc2c([N+](=O)[O-])ccc3nonc23)c(C)c1	5%	?	-1%	2%	1%	0%
C[C@]12CCC[C@H](O1)c1c(cc3c(c1O)C(=O)c1c(O)cc(O)cc1C3=O)O2	8.9µM*	.	-5%	-2%	5.6µM*	.
O=C1NC(=Nc2ccccc2Cl)S/C1=C\c1cc([N+](=O)[O-])ccc1O	?	8%	?	8%	13µM*	?
O=Cc1cc(N=Nc2cccc(C(=O)O)c2)ccc1O	14%	?	-1%	13%	2%	?
COc1ccc(-c2nc3c4ccccc4ccn3c2Cc2ccsc2)cc1OC	.	.	.	.	8.9µM*	.
COc1ccc(-c2cc(C(=O)c3c(N)n(C)c(=O)n(C)c3=O)c3ccccc3n2)cc1	-5%	5%	1.4µM*	7%	-9%	-9%
N#C/C(=C\c1ccc(N2CCOCC2)o1)C(=O)NCCc1ccccc1	22µM*	?	-3%	-2%	2%	-6%
CC1=Nc2cc(C(=O)O)ccc2Sc2c(C)ccc(C)c21	14%	-7%	.	-5%	-14%	?
CC1(C)CC(=O)C(C=Nc2cc(C(=O)c3ccccc3)ccc2N)=C(O)C1	28µM*	?	-4%	2%	-23%	?
Cc1nc([N+](=O)[O-])c(Br)n1Cc1ccccc1	0%	?	10µM*	-1%	-14%	?
CCc1ccc(-c2cc(C)no2)cc1S(=O)(=O)N1CCN(c2ccccn2)CC1	-12%	-2%	-10%	-8%	2%	0%
O=[N+]([O-])/C=C\c1ccc(N2CCCC2)c(F)c1	25µM*	8%	-8%	4%	?	?
CCCCCCN(CCCCCC)c1ccc(/C=C/c2ccnc3ccccc23)cc1	.	.	.	.	-24%	.
CCCCCCc1cc2cc(-c3nnc(-c4cc(OC)c(OC)c(OC)c4)o3)c(=O)oc2cc1O	?	-10%	6%	-9%[46.1 µM]	?	2%
C=C(NNC(C)=O)c1ccc(O)cc1	.	.	.	.	2%	.
Cc1ccccc1N1C(=O)c2cccc3c(N(C)CCO)ccc(c23)C1=O	13µM*	?	6%	-4%	7%	-12%
CCCN1CCC(=O)N(CCC#N)CC1	.	.	.	.	2%	.
Clc1ccc2nc[nH]c2c1	.	.	.	.	-12%	.
O=C(CN1C(=O)c2cccc3cccc1c23)Nc1ccc(S(=O)(=O)N2CCOCC2)cc1	-8%	?	5%	3%	0%	-29%
SMILES	Vif-A3F inh	MBNL1-CUG inh	uPA surface inh	TCR act	Vif-A3G inh	BCR signal inh
Clc1cccc(CSc2nc3ccncc3[nH]2)c1	-11%	-5%	4.5µM*	2%	-1%	-10%
C#Cc1ccc2c(c1)COc1c3ccccc3nn1-2	6%	.	13µM*	-1%	-14%	.
CN1CCN(c2ccccc2NC(=O)c2ccc([N+](=O)[O-])o2)CC1	-1%	?	4.5µM*	7%	-11%	-4%
CCCN(CCC)c1ccc(/C=C/c2sc3ccccc3[n+]2CCCCI)cc1	.	.	.	.	-26%	.
COc1cnc(-c2ccccn2)nc1Oc1ccccc1Cl	2%	?	-1%	-3%	2%	2%
N#C/C(=C/c1ccc(N2CCCCCC2)o1)c1ccc(Cl)cc1	?	-16%	.	-5%	?	?
COc1ccc(NC(=O)c2ccc(NC(=O)C(C)C)cc2)c([N+](=O)[O-])c1	10µM*	?	2%	1%[46.1 µM]	-9%	2%
CCCN1C=CC(=CC=C(C#N)C#N)C=C1	?	?	7%	5%	13µM*	5%
Nc1[nH]c(=O)nc2nnsc12	.	.	.	.	1%	.
COc1ccc(N(CC(=O)Nc2ccc(OC)cc2OC)S(=O)(=O)c2ccccc2)cc1	-2%	-14%	-5%	.	-18%	?
CCn1c(SC(C)C(=O)Nc2ccc(C)cc2)nnc1-c1ccccc1 (stereo not given)	.	.	.	.	-1%	.
CN(C)c1ccc(/C=C2\CCc3ccccc32)cc1	.	.	.	.	1%	.
O=C(Cn1ncc(Cl)c(Cl)c1=O)N1CCN(Cc2ccccc2)CC1	1%	41%	11µM*	3%	?	?
O=C(NCc1cc(C(F)(F)F)ccc1Cl)c1cccc2c1C(=O)c1ccc(N3CCOCC3)cc1S2(=O)=O	10µM*	.	9%	-7%	3%	1%
CCC(NC(=O)C(C)NC)C(=O)N1CCCC1C(=O)NC1CCCc2ccccc21 (stereo not given)	1%	.	0.4µM*	0%	4%	1%
CCCCN(CCCC)c1ccc(Cn2ccc3ccccc32)cc1	.	.	.	.	-10%	.
Cc1ccc(CNC(=O)Cn2cc(C(=O)c3ccc(Cl)cc3)c(=O)c3ccc(C)nc32)cc1	13µM*	.	.	.	-17%	.
O=[N+]([O-])c1ccc(/C=C2\C=C(C(O)c3ccc([N+](=O)[O-])cc3)c3ccccc32)cc1 (stereo not given)	.	.	.	.	0%	.
COc1ccc(C(=O)NCc2cc(C)nc3ccccc23)cc1	0%	2%	7.1µM*	-1%	-15%	?
CC[n+]1c(/C=C/N(C)c2ccccc2)oc2ccc(F)cc21	?	24%	-17%	3%[46.1 µM]	4µM*	-17%
CCCN(C(=O)CSc1n[nH]c(-c2ccc(OC)cc2)n1)c1c(N)n(Cc2ccccc2)c(=O)[nH]c1=O	25µM*	.	2%	-3%	-23%	?
COc1cc(NC(=O)C(C)C)ccc1NC(=O)c1cc2ccccc2o1	7%	-7%	14µM*	4%	1%	?
